# Laboratory results from PubChem BioAssay (NCI).
# “And” between values parts separate entries of the source, which are not always exact repeats. Equal entries are not always repeated. The panel holds about 83,000 compounds, 20% with a hit somewhere; the sample as a whole holds those more often.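 In brief: 96-well plates, 48 h treatment, single concentration, percent growth endpoint.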 A number with no mark means an inactive call. The source made the active and inactive calls. Rule for the calls: active = growth percent below 10; inactive = the rest.
# Test system: MDA-MB-468 breast
# Assay: NCI-60 one-dose screen, 48 h (100 = growth as untreated, 0 = no growth, -100 = all killed)
# Conditions: 10 µM unless noted
row,SMILES,growth
1,O=C1CC[C@@H](C(=O)N[C@H]2CSSC[C@@H](C(=O)NCCc3ccccc3)NC(=O)[C@H](Cc3ccccc3)NC(=O)[C@@H]3CCCN3C(=O)[C@@H]3CCCN3C2=O)N1,90.2%
2,CCOC(=O)c1cn2ncnc(Oc3ccc(NC(=O)NCCN(C)C)c(Cl)c3)c2c1C,67.4%
3,COc1ccc(Cc2cc(-c3ccccc3)nn(Cc3ccccc3)c2=O)cc1OC,42.9%
4,COc1cc(C(=O)C[n+]2ccc3ccccc3c2)cc(OC)c1OC,98.3%
5,Nc1ncnc2c1N=C(c1ccc(Cl)cc1)CC(c1cccc(Nc3ccnc4cc(Cl)ccc34)c1)N2 (stereo not drawn),75%
6,COc1cccc(-c2nn(-c3ccccc3)cc2-c2ccnc(-c3cccnc3)c2)c1,80.4%
7,O=C1[C@H]2Cc3c([nH]c4ccccc34)[C@@H](c3ccc(Cl)cc3)N2C(=O)CN1C1CCN(Cc2ccccc2)CC1,27.3%
8,NC(=O)c1ccc[n+](CC(=O)N2CCN(c3cc4c(cc3F)c(=O)c(C(=O)O)cn4C3CC3)CC2)c1,87.2%
9,CO[C@H](C(=O)[C@@H](O)[C@@H](C)O)[C@@H]1Cc2cc3cc(O[C@H]4C[C@@H](O[C@H]5C[C@@H](O)[C@H](O)C(C)O5)[C@H](O)C(C)O4)c(C)c(O)c3c(O)c2C(=O)[C@H]1O[C@H]1C[C@@H](O[C@H]2C[C@@H](O[C@H]3C[C@@H](OC)[C@H](O)C(C)O3)[C@@H](O)C(C)O2)C(O)(O)C(C)O1 (stereo partly drawn),-30.2% (active)
10,Cc1cc(=NO)cc(C)n1O,98.1%
11,COc1ccc(-n2c(SCc3n[nH]c(=S)o3)nc3ccc(Cl)cc3c2=O)cc1,82.6%
12,CSc1ccc2c3c(n(C[C@H](O)CO)c(=O)c2c1)-c1ccccc1C3=O,39.8%
13,Nc1cc(-c2c[nH]c3ccccc23)nc2cc(-c3c[nH]c4ccccc34)nn12,52.1%
14,O=C(CCCCCCN1CC(=O)N2[C@@H](C3CC3)c3[nH]c4ccccc4c3C[C@H]2C1=O)NO,64.6%
15,CC1(C)NCCC[C@]2(C)[C@H]3CC(=O)[C@H]4[C@@H]5C[C@](C)(CO)CC[C@]5(C)CC[C@@]4(C)[C@]3(C)CC[C@@H]12,86.9%
16,CN1CCN(c2ccc(Nc3nc(NCCNC(=O)c4ccc(F)cc4)c4sccc4n3)cc2)CC1,48.4%
17,Fc1ccc(C2CC(c3cccc(Nc4ccncc4)c3)=NN2c2ccc(Cl)cc2)cc1 (stereo not drawn),63.6%

row,SMILES,growth
1,Cn1cc(-c2cc3ncnc(Nc4ccc(CC(=O)Nc5nc(C(C)(C)C)cs5)cc4)c3s2)cn1,31.2%
2,COc1ccc(-c2c(N)n[nH]c2-c2ccc(Cl)cc2O)cc1OC,84.1%
3,Cc1cc(C(C)(C)C)ccc1S,104%
4,O=c1cc(/C(=C2/C=CC=N2)c2ccc[nH]2)c2cc(Cl)ccc2o1,2.6% (active)
5,Cc1ccc(-c2nc(/C=N/Nc3cc(C)nc4ccc(Br)cc34)c(C)o2)cc1,-89% (active)
6,CN(C)c1cc(NN=C(c2ccc(O)cc2)c2ccc(O)cc2)c([N+](=O)[O-])cc1[N+](=O)[O-],102%
7,NC(=O)OCCn1cc(-c2nc(-c3c[nH]c4ncccc34)cs2)c2ccccc21,12.4%
8,COc1cc(/C=C\c2cc(/C=C\c3ccc(O)c(OC)c3)n(C(=O)COc3ccc(Cl)cc3Cl)n2)ccc1O,12.5%
9,CCN1C(=O)N(CC)C2C1NN=c1s/c(=C3\C(=O)N(CC(C)C)c4ccccc43)c(=O)n12 (stereo not drawn),6% (active)
10,O=C1c2ccc3c4c(ccc(c24)C(=O)N1CCCNCc1ccccc1)C(=O)N(CCCNCc1ccccc1)C3=O,-95.5% (active)
11,CN(C)CCCn1c2c(c3cc(-c4ccco4)ccc3c1=O)C(=O)c1ccccc1-2,40.2%
12,O=C1c2ccccc2C(=O)c2c(NCCNCCO)ccc(NCCNCCO)c21,-71.9% (active) and -54.1% (active) and -20.9% (active)
13,Cc1nn(C)c2ncnc(Nc3ccccc3Br)c12,107%
14,C=C=COc1cccc(/C(N)=N/C(N)=N/c2nc3ccccc3s2)c1,102%
15,O=C(O)CC(C(=O)O)/C(=C\c1ccccc1)c1ccccc1 (stereo not drawn),88.1%
16,C/C(=N\Nc1ccc(Cl)cn1)c1ccc2ccccc2n1,-20.3% (active)
